Most compounds without a hit are left out; they make up all but 2.1% or so of the library.
PGE2 EP2 inh – human EP2 receptor antagonists, primary screen, TR-FRET cAMP, C6 glioma cells; Prostaglandin E2 receptor EP2 subtype (Homo sapiens), P43116; C6 glioma cells expressing human EP2; cells stimulated with saturating PGE2; inhibition, % at 25 µM; actives 0.52% (n = 260,000); AID 1422, 2008;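 active means percent inhibition above 40 after rounding to a whole number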;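 further: rat C6 glioma host cells with rolipram phosphodiesterase inhibitor present; the protocol text gives 20 µM as final concentration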
Target sequence (P43116 whole entry, looked up): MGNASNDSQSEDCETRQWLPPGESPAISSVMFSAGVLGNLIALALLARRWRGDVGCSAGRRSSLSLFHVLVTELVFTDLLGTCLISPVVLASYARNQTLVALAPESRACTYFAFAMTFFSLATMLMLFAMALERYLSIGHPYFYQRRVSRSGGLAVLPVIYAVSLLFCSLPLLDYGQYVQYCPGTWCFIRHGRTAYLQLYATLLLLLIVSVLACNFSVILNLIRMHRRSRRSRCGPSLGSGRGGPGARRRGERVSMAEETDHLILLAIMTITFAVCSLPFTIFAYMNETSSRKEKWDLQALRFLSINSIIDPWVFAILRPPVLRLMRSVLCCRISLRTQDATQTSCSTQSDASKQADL
CHT allo act – CHT positive allosteric modulators, primary screen, cell-based, membrane potential dye, choline EC20 | B-score at 10 µM | CHT-expressing cells; hits give high values; LV-AA mutant CHT in HEK293 cells | AID 488977, 2010 | High affinity choline transporter 1 (Homo sapiens), Q9GZV3 | actives 0.49% (n = 310,000);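 active means initial fluorescence not abnormally high and integrated response B-score, plate-corrected, over 3 SD above library mean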
EP2 modulator – EP2 receptor modulators, cAMP readout, primary screen, cell-based, HTRF cAMP, PGE2 stimulation; induction, % at 25 µM; actives 0.83% (n = 260,000); EP2-expressing cells, cAMP HTRF FRET, PGE2 co-stimulation;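 active means compounds whose cAMP rise, as percent of the full-agonist control response, exceeds 60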;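 further: rat C6 glioma line stably carrying human EP2 under a CMV promoter; the protocol text gives 20 µM as final concentration; 100% = response of wells given 1 µM PGE2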
CHT block – inhibitors of human choline transporter CHT; High affinity choline transporter 1 (Homo sapiens), Q9GZV3; AID 488975, 2010; CHT-expressing cells, membrane potential dye, choline response; hits give low values; B-score at 10 µM; actives 0.86% (n = 310,000);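 active means B-score over 3 SD under the library average, and starting fluorescence ratio not unusually high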;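 further: choline stimulus applied at its EC90 after an EC20 pre-addition; B-score computed on integrated fluorescence ratio after choline addition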
CHT inh conf – CHT inhibitors, confirmation, cell-based, membrane potential dye, duplicate; actives 70% (n = 2,400); CHT activity remaining % of control (hits give low values), % at 10 µM; AID 493221, 2011; CHT-expressing cells, choline membrane potential dye; LV-to-AA substituted CHT, HEK293 cells; shares compounds with CHT block;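 active means choline transporter activity left, mean of duplicates at 10 µM, below buffer-only control mean minus 3 SD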;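 further: depolarization triggered by choline at its EC90 following an EC20 pre-addition; 0% = hemicholinium-3 full block and 100% = buffer-only control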
HEK293 CHT ctr – membrane potential effects in parental HEK293, counter-screen for CHT inhibitor project, cell-based, membrane potential dye. actives 4% (n = 2,400). choline response; active = decrease or increase beyond buffer ±3SD. membrane potential ratio readout (active if shifted either direction beyond buffer ±3SD; no single direction) at 10 µM. AID 493222, 2011. shares compounds with CHT block;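 further: parental cells lack the transporter so any hit is non-specific; ratio is peak minus trough fluorescence over baseline after EC90 choline challenge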
* marks the source's active call; other numbers are inactive results; i = inactive; nt = not tested or not shown.

SMILES	PGE2 EP2 inh	CHT allo act	EP2 modulator	CHT block	CHT inh conf	HEK293 CHT ctr
CC(=O)c1cccc(OCC(=O)c2cc(C)n(-c3cc(C)on3)c2C)c1	18	i	-20	-5*	63%*	i
Cc1ccc2[nH]c(C(=O)O)c(NC(=O)[C@@H]3C[C@@H]3c3ccccc3)c2c1	6	i	-42	-5*	i	i
NC(N)=Nc1nc(C2COc3ccccc3O2)cs1 (stereo unspecified)	9	i	-7	-8.8*	46%*	i
COc1ccc(-c2cc(C(F)(F)F)nc(SCC(=O)N3CCc4ccccc4C3)n2)cc1OC	4	nt	-7	nt	nt	nt
CCOC(=O)C1=C(C)N(C)C(C)=C(C(=O)OCC)C1c1ccncc1	16	i	10	i	nt	nt
CCn1c(=O)cc(SCC(=O)NCc2ccc(C)o2)c2ccccc21	9	i	9	-5.1*	i	i
C=CCNc1ncnc2c1ncn2C1OC(CO)C(O)C1O (stereo unspecified)	3	i	15	-6*	41%*	i
CN1CCN(C(=S)c2ccc(OCC(=O)Nc3cccc(C(F)(F)F)c3)cc2)CC1	16	i	-13	-6.2*	i	i
Cc1cc(OCc2cc(C(=O)NCCN3CCCCC3CO)no2)cc(C)c1Cl (stereo unspecified)	nt	i	nt	-5.4*	49%*	i
CCC(Oc1ccc2c(c1)C(=O)CC(C)(C)O2)C(=O)NCCN1CCCCCC1 (stereo unspecified)	nt	i	12	-6.4*	31%*	i
Cc1c(C)n(O)c2ccc3nonc3c12	11	i	-40	-6.8*	6.2%*	i
COc1ccc(-n2c(SCC(=O)N3C(C)CCCC3C)nnc2-c2ccncc2)cc1 (stereo unspecified)	12	nt	-6	nt	nt	nt
CCOC(=O)C1CCCN(c2ncnc3c2[nH]c2cccc(OC)c23)C1 (stereo unspecified)	10	nt	42	nt	nt	nt
CCC(c1nnnn1C(C)(C)CC)N(Cc1ccc(C)cc1)Cc1cc2cc(OC)ccc2[nH]c1=O (stereo unspecified)	14	nt	29	nt	nt	nt
CC(C)(C)c1ccc(N/N=C(\C#N)S(=O)(=O)C(C)(C)C)cc1	6	i	-48	i	nt	nt
CCCOc1cccc(C(=O)Nc2nnn(CC)n2)c1	7	nt	-45	nt	nt	nt
CCN(CC)C(=O)CSc1nc2ccc(NC(=O)CSc3nccn3C)cc2s1	11	i	4	-9.6*	25%*	i
COc1cccc(N2CCN(C(=O)c3ccc(CS(=O)Cc4ccc(C)cc4)o3)CC2)c1 (stereo unspecified)	nt	i	nt	i	nt	nt
CCC(=O)NC(Nc1sc2c(c1C(=O)OC)CCN(C)C2)(C(F)(F)F)C(F)(F)F	7	i	2	i	nt	nt
Nc1nc(SCc2ccccc2)[nH]c(=O)c1-c1ccccc1	13	i	10	i	nt	nt
O=C(NNC(=O)c1ccco1)c1ccc(S(=O)(=O)N2CCCCC2)cc1	14	nt	-21	nt	nt	nt
CC12CCC(C(=O)NNc3ccc([N+](=O)[O-])cc3)(OC1=O)C2(C)C (stereo unspecified)	3	i	-12	-10*	i	i
COCCN(CCOC)C(=O)Cn1c(=O)n(C)c2ncccc21	6	nt	-16	nt	nt	nt
CCOc1ccccc1-n1c(-c2ccccc2)cnc1SCC(=O)Nc1cc(C)on1	5	nt	48	nt	nt	nt
COc1ccc(NC(=O)CSc2nc(N)cc(N)n2)cc1	7	nt	-14	nt	nt	nt
SMILES	PGE2 EP2 inh	CHT allo act	EP2 modulator	CHT block	CHT inh conf	HEK293 CHT ctr
CCCn1c(CN2CCN(c3cccc(Cl)c3)CC2)nc2c1c(=O)n(C)c(=O)n2C	10	i	14	-11*	-13%*	i
CN(C)c1ccc(-c2nnn(CC(=O)N3c4ccccc4CCc4ccccc43)n2)cc1	5	i	-7	-7.2*	i	i
CC(C)(C)c1ccc(C(=O)Nc2ccc(Oc3cccnc3)nc2)cc1	9	i	-31	-5.2*	i	i
COc1ccc(N(C(=O)c2ccco2)C(C(=O)NC(C)(C)C)c2ccccc2)cc1 (stereo unspecified)	11	nt	-16	nt	nt	nt
CC(C)n1c2ccccc2n2c(=O)c(=O)n(CC(=O)N3CCc4ccccc43)nc12	8	nt	11	nt	nt	nt
CCOP(=O)(OCC)C(NC(=O)Nc1c(C)cc(C)cc1C)c1ccccc1 (stereo unspecified)	6	i	24	-6*	i	i
COc1cc(OC)c2c(-c3ccccc3)cc(=O)oc2c1C(CCN1CCCC(C)C1)c1ccc(N(C)C)cc1 (stereo unspecified)	11	i	-8	-6*	54%*	i
NCCCCCc1nnc(SCc2ccc(Cl)c(Cl)c2)o1	5	i	-32	-5.4*	30%*	i
O=C(Nc1ccccc1Cl)C1CCCN(c2ncnc3c2nc2n3CCCCC2)C1 (stereo unspecified)	nt	i	nt	-5.2*	26%*	i
CCC(=O)N(CCCOC)c1nc(-c2cc(OC)ccc2OC)cs1	2	nt	38	nt	nt	nt
CCCN(CCC)CCCNC(=S)Nc1ccc2nc(N3CCN(CC)CC3)cc(C)c2c1	10	i	-52	-6.7*	49%*	2.2*
CC1(c2ccccc2)CC(C)(C)N2C(=O)C(=O)c3cccc1c32 (stereo unspecified)	6	i	54	-5.3*	i	i
CCCC(=O)Nc1nnc(SCC(=O)Nc2ccc(Cl)cc2)s1	12	nt	-10	nt	nt	nt
O=C(Nc1ccccc1-c1ccccc1)c1sc2cc(F)ccc2c1Cl	3	nt	31	nt	nt	nt
COc1cc2cc(CN(Cc3cccnc3)Cc3nnnn3C3CCCCC3)c(=O)[nH]c2cc1OC	15	nt	7	nt	nt	nt
COc1ccc(C(C(=O)NC2CCCC2)N(C(=O)c2ccco2)c2ccccc2C(C)=O)cc1OC (stereo unspecified)	nt	i	nt	i	nt	nt
Cc1[nH]c(=O)[nH]c(=O)c1NC(=O)CC12CC3CC(CC(C3)C1)C2	11	nt	32	nt	nt	nt
COCCN(C(=O)CCC(=O)Nc1cc(C)on1)C(C(=O)NC(C)(C)C)c1cccc(OC)c1OC (stereo unspecified)	nt	i	nt	-5.8*	i	i
Cc1cc2n(n1)C(c1ccc3c(c1)OCO3)Nc1c(C)cccc1-2 (stereo unspecified)	14	i	44	-5.1*	i	i
CCCNS(=O)(=O)c1ccc(OCC(=O)N2CCCCCC2)cc1	10	nt	1	nt	nt	nt
COc1ccc(C(=O)CSc2n[nH]c(-c3ccco3)n2)cc1	15	i	12	i	nt	nt
N#Cc1ccc(NC(=O)CCc2nc3ccccc3s2)cc1	6	i	-32	i	nt	nt

Source: PubChem BioAssay (several laboratories)
